This is one part of a sample in which hits are shown more often than they occur.
T cruzi growth-1: blocks T. cruzi growth in NIH3T3 culture | T. cruzi beta-gal in NIH3T3, GalScreen luminescence, 90 h | AID 624255 | inhibition, % at 8.34 µM | 5.9% of 77,000 active;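 active means mean inhibition above about 93%, with at least 55% of replicates each passing it, limit read from the data, passing the limit was not always enough; inconclusive means only one of those two conditions holds; inactive means neither condition holds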
C diff growth: C. difficile growth inhibition; Clostridium difficile clinical isolate growth, OD600, 24 h; hits give low values; growth activity, negative = inhibition, % at 16 µg/mL (by protocol); 0.25% of 86,000 active; AID 1259249;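 active means mean growth activity at or below -80% and every replicate also at or below -80%; inconclusive means mean at or below -80% but some replicate above -80%; inactive means mean growth activity above -80%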;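 further: 0% = DMSO wells and -100% = levofloxacin 16 µg/mL wells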
T cruzi growth-2: inhibitors of T. cruzi proliferation; shares compounds with T cruzi growth-1; T. cruzi beta-gal in NIH3T3, GalScreen luminescence, 90 h; inhibition, % at 8.35 µM; 72% of 5,600 active;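 active means mean replicate inhibition above about 95% and at least 55% of replicates individually reaching it, limit read from the data; inconclusive means only one of the two criteria is met; inactive means neither criterion is met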
T cruzi growth-3: blocks T. cruzi growth in NIH3T3 host cells; shares compounds with T cruzi growth-1; T. cruzi beta-gal in NIH3T3, GalScreen luminescence, 90 h; inhibition, % at 2.09 µM; 21% of 5,600 active;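 active means mean inhibition above about 95%, with at least 55% of replicates also reaching it, limit read from the data; inconclusive means meets just one of the two conditions; inactive means meets neither condition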;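 further: plate controls were neutral control median for no effect and positive control median for full effect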
NIH3T3 tox: cytotoxicity in mouse NIH/3T3 fibroblasts; shares compounds with T cruzi growth-1; NIH/3T3 viability, CellTiter-Glo ATP luminescence, 90 h; cytotoxicity (signal decrease), % at 8.35 µM; 14% of 5,600 active;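 active means mean signal decrease across replicates above about 35% based on untreated-well scatter, with enough replicates individually passing, limit read from the data; inconclusive means no rule stated though some were filed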;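 further: 0% = median of neutral control wells and 100% = median of positive control wells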
3T3 cytotox 2: cytotoxicity in mouse NIH/3T3 fibroblasts; shares compounds with T cruzi growth-1; NIH/3T3 viability, CellTiter-Glo ATP luminescence, 90 h; inhibition, % at 24.9 µM; 56% of 5,600 active;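 active means mean loss of cell viability signal at or above a set limit, and enough replicates individually reaching it; inconclusive means meets only the mean limit or only the replicate share; inactive means meets neither condition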;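 further: 0% = median of neutral control wells and 100% = median of positive control wells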
Starred values were filed as active, the others as inactive; u = inconclusive; x = not tested or not shown.

SMILES	T cruzi growth-1	C diff growth	T cruzi growth-2	T cruzi growth-3	NIH3T3 tox	3T3 cytotox 2
O=C(C[C@@H]1C[C@@H]2c3cc(NC(=O)Nc4ccccc4F)ccc3O[C@@H]2[C@H](CO)O1)NC1CCCCC1	-10	-13	x	x	x	x
COC(=O)C[C@H]1CC[C@H]2[C@@H](COC[C@@H](O)CN2C(=O)Nc2cccc(F)c2)O1	-2	2	x	x	x	x
CCCN1C[C@H](C)[C@@H](OC)CN(C)C(=O)c2cc(NS(=O)(=O)c3ccccc3)ccc2OC[C@H]1C	62	x	x	x	x	x
C[C@@H]1CCCCO[C@H](CN(C)S(=O)(=O)c2cccs2)[C@H](C)CN([C@H](C)CO)C(=O)c2cc(NC(=O)NC3CCCCC3)ccc2O1	81	0	x	x	x	x
C/C=C/c1ccc2c(c1)O[C@@H](CN(C)C(=O)Nc1cccc(F)c1)[C@@H](C)CN([C@@H](C)CO)S2(=O)=O	-53	4	x	x	x	x
C/C=C/c1ccc([C@H]2[C@@H](CO)N3CCCCN(S(=O)(=O)c4cccc(C)c4)C[C@H]23)cc1	102*	17	101*	90	18	104*
Cn1cnc(S(=O)(=O)N2CCCCN3[C@@H](CO)[C@H](c4ccc(-c5ccccc5F)cc4)[C@@H]3C2)c1	31	-9	x	x	x	x
C[C@H](CO)N1C[C@H](C)[C@@H](CN(C)S(=O)(=O)c2cn(C)cn2)OCCCC[C@H](C)Oc2ccc(NC(=O)Nc3ccc4c(c3)OCO4)cc2C1=O	27	-1	x	x	x	x
O=C(C[C@H]1CC[C@@H]2[C@H](COC[C@@H](O)CN2Cc2cc(F)ccc2F)O1)N[C@@H]1CCN(Cc2ccccc2)C1	79	8	x	x	x	x
C[C@@H]1CCCCO[C@@H](CN(C)S(=O)(=O)c2cccs2)[C@H](C)CN([C@@H](C)CO)C(=O)c2cc(NC(=O)NC3CCCCC3)ccc2O1	93	24	x	x	x	x
C[C@@H]1CN([C@H](C)CO)C(=O)Cc2cc(NS(=O)(=O)c3cccs3)ccc2O[C@H]1CN(C)C(=O)Nc1ccccc1	13	-5	x	x	x	x
O=C([C@@H]1[C@@H](CO)[C@@H]2Cn3c(cccc3=O)[C@@H]2N1Cc1ccccc1Cl)N1CCOCC1	-44	5	x	x	x	x
C[C@@H](NC(=O)[C@H]1[C@H](CO)[C@H]2Cn3c(cccc3=O)[C@@H]1N2Cc1ccccc1)c1ccccc1	101*	-4	69	-27	-5	-1
C[C@@H]1CN([C@H](C)CO)C(=O)c2cccc(NC(=O)c3ccncc3)c2O[C@H]1CN(C)C(=O)Nc1ccc(F)cc1	29	0	x	x	x	x
COc1ccc2c3c(n(C)c2c1)[C@H](CO)N(Cc1ccccc1)CC31CN(C(=O)C2CC2)C1	x	14	x	x	x	x
CC(C)CC#Cc1ccc([C@@H]2[C@@H](CO)N3CCCCN(C(=O)NC4CCCC4)C[C@H]23)cc1	84	-6	x	x	x	x
C[C@H]1CCCCO[C@@H](CN(C)C(=O)Cc2ccccc2)[C@@H](C)CN([C@@H](C)CO)C(=O)c2cc(NS(=O)(=O)c3ccc(F)cc3)ccc2O1	29	-4	x	x	x	x
C/C=C/c1ccc2c(c1)O[C@@H](CN(C)Cc1ccccc1)[C@@H](C)CN([C@@H](C)CO)S2(=O)=O	37	1	x	x	x	x
N#Cc1ccc(-c2ccc(C3[C@H]4CNC[C@@H]3N4S(=O)(=O)c3ccc(-c4ccccc4)cc3)cc2)cc1 (stereo not given in full)	x	68	x	x	x	x
COc1ccc(CN(C)C[C@@H]2OCCCC[C@@H](C)Oc3ccc(NC(=O)Nc4ccc(F)cc4)cc3C(=O)N([C@H](C)CO)C[C@H]2C)cc1	u	16	97*	111*	26	105*
CCS(=O)(=O)N1CCCCN2[C@H](CO)[C@H](c3ccc(C#Cc4ccccc4OC)cc3)[C@H]2C1	-1	14	x	x	x	x
COc1cccc(C#Cc2ccc3c(c2)O[C@H](CN(C)C(C)=O)[C@H](C)CN([C@@H](C)CO)S3(=O)=O)c1	50	-10	x	x	x	x
COc1ccccc1-c1ccc([C@H]2[C@@H](C#N)N(C(=O)C3CC3)[C@H]2CO)cc1	99*	13	88	49	2	21
C[C@@H]1CN([C@@H](C)CO)S(=O)(=O)c2ccc(C3=CCCCC3)cc2O[C@H]1CN(C)Cc1ccccc1F	x	6	x	x	x	x
CCc1cnc(N2[C@@H](C#N)[C@H](c3ccc(-c4cccc(F)c4)cc3)[C@@H]2CO)s1	83	-37	x	x	x	x
SMILES	T cruzi growth-1	C diff growth	T cruzi growth-2	T cruzi growth-3	NIH3T3 tox	3T3 cytotox 2
O=C(C1CCC1)N1C[C@@H]2[C@H](c3ccccc31)[C@H](CO)N2C(=O)c1ccccc1F	-55	0	x	x	x	x
C[C@H]1CCCCO[C@@H](CN(C)C(=O)Nc2ccc(F)cc2)[C@@H](C)CN([C@@H](C)CO)C(=O)c2cc(NC(=O)c3ccccc3)ccc2O1	u	-6	u	26	-4	-2
C[C@H](CO)N1C[C@H](C)[C@@H](CN(C)Cc2ccc(C(F)(F)F)cc2)OCCCC[C@H](C)Oc2ccc(NS(=O)(=O)c3cccs3)cc2C1=O	u	6	99*	105*	44*	106*
CO[C@@H]1CN(C)C(=O)c2ccc(NC(=O)c3nc4ccccc4s3)cc2OC[C@@H](C)N(Cc2cccnc2)C[C@@H]1C	102*	-2	109*	u	-17	43*
COc1ccc(S(=O)(=O)Nc2ccc3c(c2)C(=O)N([C@@H](C)CO)C[C@H](C)[C@H](CN(C)C(=O)Nc2cccc4ccccc24)OCCCC[C@H](C)O3)cc1	82	x	x	x	x	x
COc1cccc(-c2ccc([C@H]3[C@@H](CO)N4CCCCN(CC5CCOCC5)C[C@H]34)cc2)c1	107*	-9	107*	70	8	97*
COc1ccc(S(=O)(=O)N2CCCCN3[C@H](CO)[C@@H](c4ccc(C#CC5CC5)cc4)[C@@H]3C2)cc1	117*	-5	109*	88	19	55*
Cc1cccc(-c2ccc([C@H]3[C@@H](CO)N4CCCCN(C(=O)c5cccnc5)C[C@@H]34)cc2)c1	u	-10	108*	42	36*	22
CO[C@H]1CN(C)C(=O)c2ccc(NC(=O)c3cc(C)on3)cc2OC[C@@H](C)N(C(=O)C2CC2)C[C@@H]1C	10	x	x	x	x	x
O=C(C1CCC1)N1CCCCN2[C@H](C1)[C@@H](c1ccc(C#CC3(O)CCCC3)cc1)[C@@H]2CO	69	-4	x	x	x	x
O=C(Nc1cccc(Cl)c1)N[C@@H]1CC[C@H](CCNC(=O)C2CCC2)O[C@@H]1CO	x	0	x	x	x	x
C[C@@H]1CCCCO[C@H](CN(C)C(=O)c2ccncc2)[C@@H](C)CN([C@H](C)CO)C(=O)c2cc(NC(=O)CCCCCC(=O)Nc3ccccc3N)ccc2O1	7	2	x	x	x	x
C[C@@H]1CN([C@@H](C)CO)C(=O)c2cc(C#C[C@@H](C)O)cnc2O[C@@H]1CN(C)C(=O)c1ccc(F)cc1	x	2	x	x	x	x
CNC[C@H]1Oc2ncc(C#CCC3CCCC3)cc2C(=O)N([C@H](C)CO)C[C@H]1C	u	6	108*	92	11	106*
Cc1ccc(S(=O)(=O)N2CC[C@@H]3[C@H](CO)Nc4ccc(C#Cc5ccc(F)cc5)cc4[C@@H]32)cc1	-11	-12	x	x	x	x
